Results published in the supplement of paper PMC10338343.
± gives the standard deviation.

system: MILI (PIWIL2) piRISC loaded with piRNA #1 (26 nt); assay: pre-steady-state target cleavage rate (min^-1); guide: piRNA #1 5'p-UGAGGUAGUAGGUUGUAUAGUAUCCA; MIWI and MILI are mouse PIWI proteins and EfPiwi is from a freshwater sponge; tags in brackets are library labels; higher = faster piRNA-guided slicing of the target; conditions: auxiliary factor: 500 nM mouse GTSF1
How it was run: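 Cleave-'n-Seq measured uncleaved targets by sequencing after a transcribed, DNA-blocked target RNA library […] was mixed with 1 nM active affinity-purified piRISC holding one synthetic guide, with or without 500 nM GTSF1 partner protein, at 33 °C in HEPES–potassium acetate buffer for 0–8 or 0–960 min. Counts were normalised to depth and to weakly complementary targets, three trials were pooled, and k3 was capped at 0.0001 min^-1. A burst-and-steady-state fit gave the pre-steady-state cleavage rate.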
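Further: 1 nM active piRISC with 0.1 nM target library at 33 °C single turnover.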

Sequence | pre-steady-state target cleavage rate
GGAGACCUUAGUAUACUACCUACUACCUCA | 0.0896 ± 0.012
GGAGACCUAUGAAUACAACCUACUACUCUCA | 0.00959 ± 0.002
GGAGACCUAACUGUACAACCUACUACCUCA | 0.0814 ± 0.024
GGAGUGGAACUAUACAACCUACUACCUCA | 0.159 ± 0.011
GGAGACCUAACUAUUCAACCUACUAGCUCA | 0.089 ± 0.024
GGAGACCUUACUAUACAACCAACUACCUCA | 0.00455 ± 0.0024
GGAGACCUAUGAAUACAACCUACAACCUCA | 0.0078 ± 0.0029
GGAGACCUAUCUAUACUAGCUACUACCUCA | 0.0865 ± 0.011
GGAGACCUAUGAUAUGAACGUACAACCUCA | < 0.0001
GGAGACCUAUCUUUACAACCUUCUACCUCA | 0.00489 ± 0.0025
GGAGACCUUACUAUUCAAGCUACUACCUCA | 0.235 ± 0.013
GGAGACCUAACUAUACAAGCUACUUCCUCA | 0.144 ± 0.024
GGAGACCUUACUAUACAUCCUACAACCUCA | 0.214 ± 0.019
GGAGACCUAUGAAUACAAGCUAGUACCUCA | 0.0081 ± 0.0031
GGAGACCAUACUUUACAUCCUACUACCUCA | 0.296 ± 0.029
GGAGACCUAUCUAUAGUUCCUACUACCUCA | 0.0473 ± 0.012
GGAGACCUAUCUAUACAACCUACUCCCUCA | 0.0608 ± 0.0097
GGAGACCAUACUAUAAACCUACUACCUCA | 0.0199 ± 0.0046
GGAGACCAAACUAUACAACCUACAACCUCA | 0.12 ± 0.035
GGAGACCUAUGUAUAGAACCUACUACCUCA | 0.0559 ± 0.0092

Sequence | pre-steady-state target cleavage rate
GGAGACCUUACUAUACAACCUACUAGCACA | 0.0607 ± 0.017
GGAGACCUAUGAUUACAACAUACUACCUCA | 0.00271 ± 0.0024
GGAGAGGAAACUAUAGAACCUACUACCUCA | 0.178 ± 0.018
GGAGACCUAUGAUAACAACCUACUUCCUCA | 0.00353 ± 0.0025
GGAGACCUUUCUAUACAACCUUCUACCUCA | 0.00706 ± 0.003
GGAGACCUAUGAUAACAACCUACUUGGUCA | < 0.0001
GGAGACCUAUGAUAUGAAGGAACUACCUCA | < 0.0001
GGAGAGGAUUCUAUACAACCUACUAGCUCA | 0.0566 ± 0.01
GGAGACCUAUGAUUACAACCUACAACCUCA | 0.00538 ± 0.0023
GGAGACCUAACUAUACAAUCUACUACCUCA | 0.0713 ± 0.012
GGAGACCUAUGAAUACAACCAUCUACCUCA | 0.00333 ± 0.0021
GGAGACCUAUGAUUACAACCUACUCCCUCA | 0.00393 ± 0.0029
GGAGUGGAUACUAUACAACCUAAUACCUCA | 0.0398 ± 0.0071
GGAGACCUAUGAUUACAACCUACUACGCUCA | 0.0104 ± 0.0039
GGAGACCUUACUAUACUACCUACUACGUCA | 0.0704 ± 0.01
GGAGACGAUACUAUACAACGUACUACGUCA | 0.00557 ± 0.0029
GGAGACCUAACUAUACAACCUACAAGCUCA | 0.0191 ± 0.011
GGAGACCUAUGUAUACAACCUACAUACCUCA | 0.043 ± 0.0061
GGAGACCUAUGUAUACUUGCUACUACCUCA | 0.00505 ± 0.0014
GGAGACCUAUCUAUACAACCUACAUACCUCA | 0.113 ± 0.015
